In PubChem BioAssay (NCATS):
Inconclusive results are not listed. Where a call stands in place of a potency, no number is given. Activity calls are given as the source filed them. The call rests on the fitted dose curve; in most records, active means well fitted cell-killing curve with a large enough effect; inconclusive means small, poorly fitted or top-dose-only effect, or effect the other way; inactive means flat fitted curve, though single readings scatter.

Assay: Cell Viability - LYMP2-003 (AID 965);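 further: cells exposed to compounds for 24 h before reading; nearly all actives have a fitted effect of over 50% in size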
Conditions: LYMP2-003 lymphoblastoid cell viability; series mostly up to 92.2 µM
Description: NIH Chemical Genomics Center [NCGC]
NIH Molecular Libraries Screening Centers Network [MLSCN]
National Institutes of Environmental Health Sciences [NIEHS]
National Toxicology Program [NTP]
We have developed a 1536-well cell-based assay for quantitative high throughput screening (qHTS) against a number of cell lines to determine in vitro cytotoxicity of small molecules. This particular assay uses a human lymphoblastoid cell line (LYMP2-003) purchased from Coriell Institute for Medical Research.
NCGC Assay Protocol Summary:
The CellTiter-Glo luminescent cell viability assay (Promega) is a homogeneous method to measure the number of viable cells in culture. The end point readout of this assay is based on quantitation of intracellular ATP, an indicator of metabolic activity, using the luciferase reaction. Luciferase catalyzes the oxidation of beetle Luciferin to oxyluciferin and light in the presence of ATP. The luminescent signal is proportional to amount of ATP present.
Using the CellTiter-Glo luminescent cell viability assay, the amount of cellular ATP was measured in the lymphoblastoid cell line with complete culture medium following compound treatment for 24 hours. The assay was performed in opaque white Kalypsys 1536-well plates. In the screen, tetraoctylammonium bromide was used as positive control. Library compounds were measured for their ability to cause acute toxicity in the cell line, as reflected by a decrease in intracellular ATP levels, in a concentration-dependent manner. […] AC50 values were determined from concentration-response data modeled with the standard Hill equation.
qHTS protocol for CellTiter Glo lymphoblastoid cellular assay
[Step] [Parameter] [Value] [Description]
1. Reagent; 5 uL; 2500 lymphoblastoid cells/well
2. Time; 5 hr; 37 C incubation
4. Controls; 23 nL; Tetraoctylammonium bromide 6.4pM to 92 uM
5. Time; 24 hr; 37 C incubation
6. Reagent; 5 uL; CellTiter Glo reagent
7. Time; 30 min; Room Temperature
8. Detection; Luminescence; Viewlux plate reader
Keywords: cell viability, cytotoxicity, lymphoblastoid cell line, luminescence, NTPHTS, NTPHTS_NCGC, NIEHS, DSSTox, MLSMR, MLSCN, NIH Roadmap, qHTS, NCGC

Row | Structure (SMILES) | Potency
1 | CNC(=O)N(c1ccccc1)c1ccccc1 | inactive
2 | Cc1cccc(C)c1 | inactive
3 | C=CCOC(=O)COCCC(C)C | inactive
4 | CCCCCCCCC/C=C/CC1CC(=O)OC1=O (stereo not given) | inactive
5 | Cc1cccc(C(=O)O)c1 | inactive
6 | Nc1ccc(Cl)cc1[N+](=O)[O-] | inactive
7 | O=C(O)c1cc(Cl)cc(Cl)c1 | inactive
8 | Cc1ccccc1C(=O)O | inactive
9 | O=C(O)CNC(=O)c1ccc(CO)o1 | inactive
10 | CCOC(C)(C)C | inactive
11 | C=C(C)C(N)=O | inactive
12 | CC/C=C1/OC(=O)c2ccccc21 | inactive
13 | Cc1cc([N+](=O)[O-])ccc1N | inactive
14 | O=c1[nH][nH]c(=O)c2cc([N+](=O)[O-])ccc12 | inactive
15 | COC(=O)CCCC(=O)OC | inactive
16 | Nc1ccccc1S(=O)(=O)O | inactive
17 | CC/C(C)=N/O | inactive
18 | c1ccc2n[nH]nc2c1 | inactive
19 | CC(C)N=C=NC(C)C | inactive
20 | COC(=O)CC#N | inactive

Row | Structure (SMILES) | Potency
21 | CCCCCCC=O | inactive
22 | NCCCCCCN | inactive
23 | Cc1ccc2ncccc2c1 | inactive
24 | CC(C)(O)CCC(C)(C)O | inactive
25 | CC(C)CCOC(=O)/C=C/c1ccccc1 | inactive
26 | CC(C)c1ccccc1 | inactive
27 | CCCCC(CC)C(=O)O (stereo not given) | inactive
28 | O=Cc1ccc(Cl)cc1 | inactive
29 | OC(CCl)CCl | inactive
30 | CCNS(=O)(=O)c1ccc(C)cc1 | inactive
31 | C=C(C)C(=O)OCCCCCCCCCC | inactive
32 | CC1CCCO1 (stereo not given) | inactive
33 | Cc1ccc(Cl)cc1N | inactive
34 | C=Cc1ccccn1 | inactive
35 | c1ccc2[nH]cnc2c1 | inactive
36 | COc1ccc(N)c(OC)c1 | inactive
37 | O=[N+]([O-])c1cccc(C(F)(F)F)c1 | inactive
38 | CC(C)(O)C(=O)O | inactive
39 | C(=C/c1ccccc1)/c1ccccc1 | inactive
40 | CC(C)CO | inactive
